Screens: PubChem, Broad Institute
These entries were drawn from the full list.
aSyn 5UTR act = Activators via SNCA 5'UTR binding, MLPCN. alpha-synuclein 5'UTR reporter, activators screen. hit rate 7.1% among 300,000. activity score, % (tested at 7.5 µM), hits read low; in the data active = activity score below about -60%
Numbers without * were called inactive.

SMILES	aSyn 5UTR act
O=C(O)c1cc(N/N=C/c2cccs2)ccc1Cl	-252.7*
O=C(c1cnn(-c2ccccc2)c1)c1cc(F)ccc1O	-163.3*
CN(C)S(=O)(=O)c1cccc(C(=O)Nc2ccc3c(c2)CCC3)c1	-114.5*
O=C(CCNC(=O)c1ccc(Cl)cc1)NCCC1=CCCCC1	-124.4*
CCOc1ccccc1-n1c(CN2CCN(C(=O)c3ccco3)CC2)nc2ccccc2c1=O	110.5
COc1ccc(OCCSc2nnc3sc4ccccc4n23)cc1	-131.4*
O=C(Nc1ccn(Cc2ccc(Cl)cc2)n1)c1ccc2c(c1)OCO2	-70.4*
Cc1[nH]c2ccccc2c1C(=O)CSc1nc2ccccc2[nH]1	-100.0*
CCOc1ccc(NC(=O)CCc2c(C)nn(-c3ccc(N4CCCCC4)nn3)c2C)cc1	-80.6*
S=C(Nc1ccccc1)c1ccccn1	-164.6*
Cc1cccc(-c2nnc(NC(=O)c3cccs3)s2)c1	-113.4*
O=C(COc1ccc(Cl)cc1Cl)NC(=O)N1CCCCC1	-120.6*
COC(=O)c1cnn(-c2cc(Oc3ccccc3)ncn2)c1N	-126.9*
Cc1cccc(C(=O)Nc2nc(C)c(C(=O)Nc3ccc4c(c3)CCC4)s2)c1	-120.9*
CCS(=O)(=O)N1CCC(c2nc(-c3ccc(C)cc3)no2)CC1	-77.7*
COc1ccc2c(c1)CCc1c(C(=O)N(C)c3ccccc3)noc1-2	-131.7*
C/C(=N\NC(=S)Nc1ccc(F)cc1)c1ccc2c(c1)OCCO2	-80.3*
Cc1ccc2nc3ccc(N4CCN(C)CC4)nn3c(=O)c2c1	-136.9*
COc1cccc(C(=O)NCCn2ccc3ccccc32)c1	-119.3*
c1coc(CNc2nc(-c3ccncc3)cs2)c1	-92.1*
O=C(Cc1noc2ccccc12)Nc1ccccn1	-89.1*
COCc1cc(C)nc(SCC(=O)c2ccc(O)c(O)c2)c1C#N	-79.8*
Clc1ccc(Cn2ccc(C3CC3)n2)cc1	-94.6*
Cc1ccc(S(=O)(=O)N2CCCCC2CCNC(=O)C(=O)NCCc2ccco2)cc1 (stereo unspecified)	-101.8*
Cc1ccccc1NC(=O)n1ncc2cc(Cl)ccc21	-97.8*
SMILES	aSyn 5UTR act
NNC(=S)Nc1ccccc1Cl	-185.5*
COc1cc(SC)ccc1C(=O)NCCOc1ccc(F)cc1	-150.1*
O=C(O)c1cc(N/N=C/C=C/c2ccccc2)ccc1Cl	-179.2*
COc1ccc(NC2=C(Cl)C(=O)N(CCc3ccccc3)C2=O)cc1	-68.0*
O=C1c2ccccc2S(=O)(=O)c2cc(N3CCC4(CC3)OCCO4)ccc21	-118.1*
c1ccc(Nc2nnc(-c3cccc4ccccc34)o2)cc1	-92.8*
CCc1nnc(NC(=O)C2Cc3ccccc3CN2S(=O)(=O)c2ccc(C)cc2)s1 (stereo unspecified)	-81.2*
CC1(C)CC(=O)c2cnc(N3CCN(c4ccccc4)CC3)nc2C1	-61.5*
N#CCC(=O)Nc1ccc(C(=O)OCC(=O)c2ccc3c(c2)OCO3)cc1	-89.3*
C/C(=N\Nc1ccccc1[N+](=O)[O-])c1ccc(N2CCOCC2)cc1	-82.3*
Cc1ccsc1CN(C)C(=O)C1CCC(=O)N(CCc2cccc(F)c2)C1 (stereo unspecified)	-90.9*
Cc1ccc(N=Nc2ccc(O)c3ncccc23)cc1C	73.8
O=C(/C=C/c1ccc(Cl)cc1)NCCc1ccccc1	-66.5*
N#CCC(=O)N/N=C\c1ccc(OC/C=C/c2ccccc2)cc1	-146.3*
CCN(CC)c1ccc(NC(=O)/C=C\c2ccccc2Cl)cc1	-189.8*
O=C(CCNc1ccccc1)c1ccc2c(c1)OCO2	-193.1*
Cc1ccc(-n2cc3c(=O)n(C)c(=O)n(C)c3c2)cc1C	-107.4*
CCOc1cc(C)c(S(=O)(=O)Nc2ccc3cn[nH]c3c2)cc1C	-73.7*
COCCNC(=O)c1ccc(-c2csc(C)n2)cc1	-64.0*
C/C(=N\NC(=O)c1csc(C)c1C)c1ccc(C)s1	-93.0*
S=C(NCCc1ccccc1)Nc1cnc2ccccc2c1	-114.8*
Clc1ccc(SCc2cn3ccsc3n2)cc1	-236.1*
CC1=CC(C)=Nc2ccc(C)cc2N1	-62.5*
CCOC(=O)c1ccc2nc(NC(=O)C(C)C)sc2c1	-112.6*
O=C1c2sc3nc4ccccc4n3c2C(=O)N1c1ccccc1Cl	-72.1*
SMILES	aSyn 5UTR act
CCOC(=O)N1CCC(NC(=O)c2ccc3c(c2)sc2nc(-c4ccc(OC)cc4)cn23)CC1	-98.2*
Cn1c(=NC(=O)COc2ccccc2)sc2cccc(F)c21	-150.0*
[O-]/[N+](=C\C=C\c1ccccc1)c1ccccc1	-181.8*
COc1ccc2cc3cc(C(=O)N4CCCC(C)C4)oc3nc2c1 (stereo unspecified)	-64.4*
Cc1cc(C)nc(NC(=O)Nc2ccc(F)cc2F)n1	-111.7*
COC(=O)c1ccc(C2N=C(c3cccs3)CC(c3ccccc3O)N2)cc1 (stereo unspecified)	-97.7*
Cc1sc2ncnc(N/N=C/c3ccccc3O)c2c1C	105.8
Cc1nn(-c2ccccc2)c(C)c1C(=O)Oc1ccccc1	-115.3*
CCCn1nnc(NC(=O)c2ccc3c(c2)OCO3)n1	-89.8*
O=[N+]([O-])c1cccc(-c2nnc(-c3ccccc3)o2)c1	67.9
COc1ccc(Cl)cc1NC(=O)CN(C)CC(=O)Nc1ccccc1N1CCOCC1	111.8
Cc1nn(-c2cccc([N+](=O)[O-])c2)c(N)c1-c1ccccc1	-83.3*
COc1ccccc1/C=N/N(C(C)=O)c1nc(-c2ccc(F)cc2)cs1	-121.2*
CCOc1cccc2cc(-c3csc(NC(=O)CCC(=O)NCCN4CCCCC4C)n3)c(=O)oc12 (stereo unspecified)	-134.5*
